92 molecules from PubChem BioAssay AID463173 (ICCB-Longwood Screening Facility, Harvard Medical School, 2010) can be followed below.

Structures are written as SMILES. About 4,300 (8.3%) of roughly 52,000 compounds were called active. No stated cut-off is given here; in the data, active means survival mostly below about 52% (no sharp cut-off); inactive means mostly above about 56%. The full list was thinned out, with actives kept by preference.

For the assay, the system named is DeltatarO mutant. Description: S. aureus survival, RN4220 and DeltatarO strains – OD600, teichoic acid synthesis inhibitors, primary screen (AID 463173). The note with it: S. aureus RN4220 wild type/DeltatarO growth, OD600, 18 h, active compounds read low, screened at 18.75 µg/mL (by protocol).
Regarding `COc1cccc(-c2nc(CS(=O)(=O)CC(=O)NCCc3ccc(Cl)cc3)c(C)o2)c1`, the survival is 63% (inactive).

Consider `Cc1ccc(-c2noc(CNS(=O)(=O)c3ccc(F)cc3)n2)cc1`, for which the survival was 81% (inactive).

Regarding `Cc1ccc(C)c(Cn2c(-c3cccs3)nc3ccccc32)c1`, the survival is -3% (active).

Turning to `CC(C)CC(=O)n1nc(-c2cccnc2)nc1NCc1ccc(F)cc1`, the survival is 89% (inactive).

Turning to `COc1ccc(-c2nc3ccccc3o2)cc1NC(=O)C(C)(C)Oc1ccc(Br)cc1`, the survival was 4% (active).

Regarding `Cc1ccc(Cn2ccnc2SCC(=O)NC2CCCC2)cc1`, the survival is 89% (inactive).

Take `Cc1nc(SCc2cc(=O)c3cccc(F)c3[nH]2)n[nH]1`: the survival is 94% (inactive).

`CCN(CC)CCCNC(=O)c1ccc2c(c1)sc1nc(-c3ccc(C)cc3)cn12`: the survival is 24% (active).

For `Cc1cc(Nc2ccccc2Cl)n2nc(-c3ccco3)nc2n1`, the survival is 88% (inactive).

As for `Cc1ccc(-n2c(-c3ccco3)nc3c(cnn3-c3ccc(C)cc3)c2=O)cc1`, the survival was 81% (inactive).

`O=C(O)C1C(c2ccccc2)C(C(=O)N2CCCCC2)C1c1ccccc1` (configuration not stated): the survival is 101% (inactive).

Regarding `CC(C)c1ccc(NC2=NCC(=O)N2Cc2ccccc2)cc1`, the survival is 87% (inactive).

In the case of `O=C(COc1ccccc1)Nc1nnc(S(=O)(=O)N2CCCC2)s1`, the survival was 39% (active).

For `CC(C)(C)C(=O)NC1CC(=O)N(c2ccc3c(c2)OCCO3)C1` (configuration not stated), the survival was 125% (inactive).

In the case of `COc1ccccc1C(=O)Nc1ccc(-c2nc3ccccc3s2)c(C)c1`, the survival was 83% (inactive).

For the molecule `CCOc1cc(C2c3c(oc4ccccc4c3=O)C(=O)N2Cc2ccc3c(c2)OCO3)ccc1O` (configuration not stated), the survival is 81% (inactive).

For the molecule `CN(C(=O)c1cc(-c2ccccc2)on1)C1CCCCC1`, the survival is 91% (inactive).

Regarding `Cc1ccc(CCNC(=O)Cn2ncc3c([nH]c4ccccc43)c2=O)cc1`, the survival is 102% (inactive).

For the molecule `Cc1ccc(C2=NC(c3ccccc3)=Nc3ccc(Cl)cc3N2)cc1`, the survival is 89% (inactive).

`COc1cc(-c2nc(-c3cccc(Cl)c3)c(-c3ccccc3)[nH]2)cc(OC)c1OC`: the survival is 126% (inactive).

`Cc1c(NC(=O)c2cc(-c3cccc(O)c3)on2)c(=O)n(-c2ccccc2)n1C`: the survival is 56% (inactive).

On to `C=CCn1c(C#N)c(N)sc1=N`, for which the survival is 96% (inactive).

On to `Cc1ccc(N2C(=O)CSC23C(=O)N(CC(=O)NC2CCCCC2)c2ccccc23)cc1C` (configuration not stated), for which the survival is 94% (inactive).

As for `CSc1ccc(CCNC(=O)Cn2nc(C)n3c(cc4sccc43)c2=O)cc1`, the survival is 88% (inactive).

As to `COc1ccc(CNC(=O)c2cc3c(=O)n(C)c4ccccc4c3n2C)cc1`, the survival is 89% (inactive).

In the case of `CCCCCSc1nc2sc3c(c2c(=O)n1-c1ccc(OC)cc1)CCN(C(C)=O)C3`, the survival was -18% (active).

Take `Cc1cccc(N2CCN(C(=O)Nc3cn(CC(C)C)c(=O)c4ccccc34)CC2)c1C`: the survival is 69% (inactive).

With `Cc1ccc(CN2C(=O)c3ccccc3Sc3ccc(C(=O)NCc4ccco4)cc32)cc1`, the survival was 81% (inactive).

Turning to `CCOC(=O)c1c(C)[nH]c(CCC(=O)NCCCN2CCN(c3ccccc3F)CC2)c1C`, the survival is 83% (inactive).

`Cc1ccc(C)c(Nc2nnc(-c3ccc(C)c(S(=O)(=O)N4CCCCC4)c3)c3ccccc23)c1`: the survival was 119% (inactive).

On to `CC1=C(C)CC(C(=O)Nc2ccc(NC(=O)NC3CCCCC3)cc2)C(C(=O)O)C1` (configuration not stated), for which the survival was 81% (inactive).

As for `CCCCn1c(=NC(=O)c2cc3ccccc3o2)c(C(=O)OCC)cc2c(=O)n3ccccc3nc21`, the survival was 107% (inactive).

As to `CCCCOc1ccccc1C(=O)Nc1onc2c1CCCC2`, the survival was 55% (inactive).

For `CCN(C(=O)c1cc2c(Cl)nc3ccc(C)cc3c2s1)c1cc(OC)ccc1OC`, the survival is 61% (inactive).

For the molecule `Cc1ccc(-n2c(=O)c3c(cnn3C)n(CC(=O)Nc3cccc(Cl)c3)c2=O)cc1`, the survival was 55% (active).

Turning to `CCOc1ccc(C(=O)Nc2c(C(=O)c3ccccc3)oc3ccccc23)cc1`, the survival is 72% (inactive).

`O=C(CSc1nnc(-c2ccco2)o1)NC(c1ccccc1)c1ccccc1`: the survival is 61% (active).

In the case of `Cc1ccc(-c2noc(CN(C(=O)c3ccc(C(C)(C)C)cc3)C(C)C)n2)cc1`, the survival is -4% (active).

As for `O=C(Nc1ccccc1C(=O)O)c1cccc(S(=O)(=O)N2CCCC2)c1`, the survival is 87% (inactive).

For the molecule `CC(=O)N1CCc2c(sc3c2c(=O)n(-c2ccc(F)cc2)c(=O)n3Cc2ccc(C#N)cc2)C1`, the survival was 107% (inactive).

On to `Cc1cccc(C)c1NC(=O)C(NS(=O)(=O)c1cccs1)c1ccccc1` (configuration not stated), for which the survival is 56% (inactive).

Regarding `Cc1cccc(-n2c(C)nc3cc(C(=O)NCCC4=CCCCC4)ccc32)c1`, the survival is 71% (inactive).

In the case of `CCOc1ccc(NC(=O)CSc2cn(CCNC(=O)c3ccccc3F)c3ccccc23)cc1`, the survival is 71% (inactive).

For the molecule `Cc1ccc(CN(Cc2ccco2)C(=O)COc2cc(C)c(Cl)c(C)c2)cc1`, the survival is 58% (inactive).

On to `Cn1c(SCC(N)=O)nc2c([nH]c3ccccc32)c1=O`, for which the survival was 88% (inactive).

As to `Cc1oc2ccc(O)c(CN3CCN(C)CC3)c2c1C(=O)Nc1cccc(C(F)(F)F)c1`, the survival was 81% (inactive).

In the case of `CC1CCN(C(=O)CSc2c3c(nc4cc(Cl)ccc24)CCCC3)CC1`, the survival was 5% (active).

With `CCOc1ccc(C(=O)Nc2nnc(SCc3cc(=O)c4cc(C)ccc4[nH]3)s2)cc1`, the survival was 91% (inactive).

`Cc1nc2c(-c3ccccc3)c(C)[nH]n2c(=O)c1Cc1ccc(Br)cc1`: the survival is 7% (active).

Turning to `Cc1ccc(NC(=O)CC2Nc3ccccc3NC2=O)cc1C` (configuration not stated), the survival was 58% (inactive).

For the molecule `COc1ccc(OC)c(NC(=O)CSc2nc3ccccc3nc2N2CCCCC2)c1`, the survival was 5% (active).

Regarding `O=C(CCn1cnc2onc(-c3ccc(F)cc3)c2c1=O)N1CCN(c2ccccc2)CC1`, the survival was 60% (inactive).

Take `CCCNC(=O)c1cc2n(n1)CCCN(Cc1ccc(C)cc1)C2=O`: the survival was 131% (inactive).

`CCOC(=O)c1c(CN(C)C)oc2ccc(O)cc12`: the survival was 88% (inactive).

With `O=C(Nc1nnc(S(=O)(=O)N2CCOCC2)s1)c1ccc(F)cc1`, the survival is 78% (inactive).

As to `CC(=O)c1cccc(NC(=O)C(CC(C)C)NS(=O)(=O)c2ccc3c(c2)CCN3C(C)=O)c1` (configuration not stated), the survival is 115% (inactive).

Turning to `Cc1ccc(NC(=O)c2sc3nc(-c4ccncc4)ccc3c2N)cc1`, the survival was 131% (inactive).

As to `CCN(CCCNC(=O)CSc1cc(=O)n(CC)c2ccccc12)c1ccccc1`, the survival is 53% (inactive).

In the case of `CCc1ccccc1NC(=O)C(Cc1cccc(OC)c1)c1nn[nH]n1` (configuration not stated), the survival is 54% (inactive).

Regarding `S=c1[nH]nc(CCCOc2ccc(Cl)cc2Cl)o1`, the survival is 54% (inactive).

As to `Cc1ccc(CNC(=O)COCc2cc(-c3ccc4c(c3)OCO4)on2)cc1`, the survival is 75% (inactive).

In the case of `CCC(=O)OC1CSc2nc3ccccc3n2C1` (configuration not stated), the survival was 76% (inactive).

For `Cc1nc2ccc(S(=O)(=O)CCC(=O)Nc3ccc(C(C)C)cc3)cc2s1`, the survival is 50% (inactive).

With `CCOC(=O)C1=C(CN2CCN(c3ccccc3F)CC2)NC(=O)NC1c1ccc(OC)cc1` (configuration not stated), the survival was 70% (inactive).

For `CCOc1ccc(-c2cc(NC(=O)Nc3ccccc3Cl)c(C(=O)OC)s2)cc1`, the survival was 56% (inactive).

For `CC1=Nc2cc(C(=O)NC3CCCC3)ccc2Sc2ccc(Cl)cc21`, the survival is 77% (inactive).

`Cc1ccccc1CSc1cn(CC(=O)N2CCCCCC2)c2ccccc12`: the survival is 68% (inactive).

With `CCCOc1ccc(NC(=O)CC2C(=O)N(c3ccc(C)cc3)C(=O)N2C2CCCC2)cc1` (configuration not stated), the survival is 67% (inactive).

As for `O=C(c1cn(CCOc2ccc(Cl)cc2)c2ccccc12)C1CCCCC1`, the survival was 14% (active).

With `CCCCOc1ccc(CNC(=O)C2COc3ccc(OC)cc3C2)cc1` (configuration not stated), the survival was 94% (inactive).

For `Cc1ccc(NC(=O)/C(C#N)=C/c2cc(C)n(-c3ccc(Br)cc3)c2C)cc1C`, the survival was 65% (inactive).

Turning to `COc1cc(NC(=O)c2cc3cc4ccc(C)cc4nc3o2)cc(OC)c1OC`, the survival was 89% (inactive).

Turning to `COc1ccc(-c2noc(CN(C(=O)c3ccccc3Cl)C(C)C)n2)cc1`, the survival was 62% (inactive).

For `COc1ccc(OC)c(C2C(C(=O)Nc3ccc(C)cc3C)=C(C)Nc3c(C(=O)Nc4ccc(F)cc4)cnn32)c1` (configuration not stated), the survival is 96% (inactive).

In the case of `Cc1ccc(OCC(=O)Nc2ccc(S(=O)(=O)N3CCOCC3)cc2)c(C)c1`, the survival was 94% (inactive).

With `CCCNS(=O)(=O)c1ccc2[nH]c(=O)[nH]c2c1`, the survival is 96% (inactive).

For `COC(=O)c1c(NC(=O)CCCOc2cccc(C)c2)sc2c1CCC2`, the survival is 15% (active).

With `CCN(c1ccc(C)cc1)S(=O)(=O)c1nnc(NC(=O)C2CCCCC2)s1`, the survival is 109% (inactive).

On to `Cc1ccc(S(=O)(=O)Cc2nc(-c3ccc(C(=O)NCCCOC(C)C)cc3)oc2C)cc1`, for which the survival is 72% (inactive).

In the case of `CCS(=O)(=O)c1ncc(N(Cc2ccccc2)Cc2ccco2)c(C(=O)Nc2ccccc2C)n1`, the survival was 45% (active).

Regarding `Sc1ccc2oc3ccc(S)cc3c2c1`, the survival was 93% (inactive).

For `Cc1ccc(NC(=O)CSc2ncc(S(=O)(=O)c3ccc(C(C)C)cc3)c(=O)[nH]2)cc1C`, the survival is 87% (inactive).

Take `COc1ccc(CCNC(=O)c2ccc3c(c2)N(Cc2cc(C)ccc2C)C(=O)c2ccccc2S3=O)cc1OC` (configuration not stated): the survival was 70% (inactive).

Turning to `Fc1ccc(-c2ccc(CNCCSc3nnnn3-c3ccccc3)o2)cc1`, the survival was 28% (active).

`COc1ccc(NC(=O)c2cnc(Nc3ccc(C)c(Cl)c3)c3ccccc23)cc1OC`: the survival was 51% (inactive).

Regarding `CCOC(=O)c1cc(S(=O)(=O)N2CCN(c3cccc(C)c3C)CC2)[nH]n1`, the survival is 81% (inactive).

For the molecule `COc1ccc(C(=O)n2nc(N)c3cc4ccc(C)cc4nc32)cc1OC`, the survival is 94% (inactive).

For the molecule `Cc1ccccc1OCC(=O)N1CCC(c2nc3ccccc3s2)CC1`, the survival was 51% (inactive).

With `CCOc1ccc(C(=O)N2CCc3cc(OC)c(OC)cc3C2COc2ccc3c(C)cc(=O)oc3c2)cc1OCC` (configuration not stated), the survival was 57% (inactive).

Take `O=C(Nc1ccc(Br)c2cccnc12)c1cccc2ccccc12`: the survival is 29% (active).

For the molecule `CC(=O)N1CCc2cc(Br)cc(S(=O)(=O)CCC(=O)N3CCN(c4ccccc4Cl)CC3)c21`, the survival was 61% (inactive).

Turning to `COc1ccccc1/C=C/c1nc(C#N)c(N2CCN(C)CC2)o1`, the survival is 92% (inactive).
